# Assay results as given in paper PMC12701074.
# Tests used:
# [1] = target: Histone H4 (UniProt P62805); assay: cross-linking mass spectrometry
# [2] = target: Histone H1.4 (UniProt P10412); assay: cross-link between two proteins; cross-linking mass spectrometry
# [3] = target: Protein RCC2 (UniProt Q9P258); assay: as above
# [4] = target: Beta-actin-like protein 2 (UniProt Q562R1); assay: as above
# [5] = target: Elongation factor 1-alpha 1 (UniProt P68104); assay: as above
# [6] = target: Histone H2B type 1-B (UniProt P33778); assay: as above
# [7] = target: Histone H2B type 1-L (UniProt Q99880); assay: as above
# [8] = target: Large ribosomal subunit protein eL8 (UniProt P62424); assay: as above
# [9] = target: Nucleolin (UniProt P19338); assay: as above
# Sequence of Nucleolin (P19338 whole entry): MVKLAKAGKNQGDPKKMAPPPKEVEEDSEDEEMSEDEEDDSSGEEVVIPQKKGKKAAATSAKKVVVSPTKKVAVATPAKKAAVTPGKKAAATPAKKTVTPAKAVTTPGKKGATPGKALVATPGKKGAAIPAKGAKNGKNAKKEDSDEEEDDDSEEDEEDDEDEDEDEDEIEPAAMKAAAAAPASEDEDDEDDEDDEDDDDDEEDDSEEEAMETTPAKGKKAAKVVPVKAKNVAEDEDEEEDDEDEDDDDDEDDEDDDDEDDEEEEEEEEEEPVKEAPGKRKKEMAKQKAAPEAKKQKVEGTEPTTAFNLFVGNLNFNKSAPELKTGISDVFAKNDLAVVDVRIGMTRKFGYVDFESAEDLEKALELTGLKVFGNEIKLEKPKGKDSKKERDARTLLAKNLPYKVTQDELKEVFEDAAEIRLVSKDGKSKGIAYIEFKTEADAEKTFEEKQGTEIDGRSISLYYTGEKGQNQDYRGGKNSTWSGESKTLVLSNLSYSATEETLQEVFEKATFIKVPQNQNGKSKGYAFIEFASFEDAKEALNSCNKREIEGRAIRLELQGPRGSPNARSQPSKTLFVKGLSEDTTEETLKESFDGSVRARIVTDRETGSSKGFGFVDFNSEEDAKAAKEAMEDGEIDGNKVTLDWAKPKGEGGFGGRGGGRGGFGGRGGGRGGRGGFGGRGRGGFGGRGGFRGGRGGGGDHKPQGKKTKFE
# [10] = target: Tubulin beta-2B chain (UniProt Q9BVA1); assay: as above
# Sequence of Tubulin beta-2B chain (Q9BVA1 whole entry): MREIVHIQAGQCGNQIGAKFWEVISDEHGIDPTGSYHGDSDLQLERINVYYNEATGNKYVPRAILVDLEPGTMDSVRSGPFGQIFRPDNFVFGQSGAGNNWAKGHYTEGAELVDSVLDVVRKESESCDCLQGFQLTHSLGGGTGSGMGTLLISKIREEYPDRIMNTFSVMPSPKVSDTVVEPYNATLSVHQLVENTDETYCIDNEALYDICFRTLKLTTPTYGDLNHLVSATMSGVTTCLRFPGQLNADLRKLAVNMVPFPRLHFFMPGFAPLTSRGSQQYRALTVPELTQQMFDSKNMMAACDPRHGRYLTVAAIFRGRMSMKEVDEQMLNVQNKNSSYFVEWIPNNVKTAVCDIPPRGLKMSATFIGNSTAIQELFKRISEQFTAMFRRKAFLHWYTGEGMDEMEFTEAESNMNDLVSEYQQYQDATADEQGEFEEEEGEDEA
# [11] = target: Tubulin beta-3 chain (UniProt Q13509); assay: as above
# Sequence of Tubulin beta-3 chain (Q13509 whole entry): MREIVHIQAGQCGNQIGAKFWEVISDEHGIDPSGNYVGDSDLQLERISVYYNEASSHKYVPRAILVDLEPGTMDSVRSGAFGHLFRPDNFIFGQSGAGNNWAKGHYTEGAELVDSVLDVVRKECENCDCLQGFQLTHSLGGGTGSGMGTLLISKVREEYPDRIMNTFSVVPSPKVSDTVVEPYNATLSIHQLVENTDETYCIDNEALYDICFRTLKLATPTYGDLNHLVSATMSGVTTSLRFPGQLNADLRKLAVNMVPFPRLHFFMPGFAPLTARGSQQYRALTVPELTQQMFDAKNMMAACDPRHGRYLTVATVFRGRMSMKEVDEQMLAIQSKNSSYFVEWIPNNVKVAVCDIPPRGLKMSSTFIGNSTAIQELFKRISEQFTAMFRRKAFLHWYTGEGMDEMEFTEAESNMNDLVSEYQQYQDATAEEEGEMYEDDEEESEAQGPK
# [12] = target: Tubulin beta-4B chain (UniProt P68371); assay: as above
# Sequence of Tubulin beta-4B chain (P68371 whole entry): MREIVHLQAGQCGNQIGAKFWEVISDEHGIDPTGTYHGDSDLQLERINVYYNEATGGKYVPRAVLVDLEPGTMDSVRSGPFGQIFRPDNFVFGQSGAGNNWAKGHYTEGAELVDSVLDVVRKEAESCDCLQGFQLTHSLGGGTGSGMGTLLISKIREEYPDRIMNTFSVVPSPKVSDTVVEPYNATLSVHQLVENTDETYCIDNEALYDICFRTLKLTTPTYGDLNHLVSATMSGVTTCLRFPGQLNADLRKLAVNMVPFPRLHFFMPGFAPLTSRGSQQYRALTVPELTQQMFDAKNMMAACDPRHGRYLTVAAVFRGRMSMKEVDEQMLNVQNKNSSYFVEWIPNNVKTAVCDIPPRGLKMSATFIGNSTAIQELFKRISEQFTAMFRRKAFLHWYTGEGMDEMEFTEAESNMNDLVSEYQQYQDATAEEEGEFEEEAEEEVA
# Sequence of Protein RCC2 (Q9P258 whole entry): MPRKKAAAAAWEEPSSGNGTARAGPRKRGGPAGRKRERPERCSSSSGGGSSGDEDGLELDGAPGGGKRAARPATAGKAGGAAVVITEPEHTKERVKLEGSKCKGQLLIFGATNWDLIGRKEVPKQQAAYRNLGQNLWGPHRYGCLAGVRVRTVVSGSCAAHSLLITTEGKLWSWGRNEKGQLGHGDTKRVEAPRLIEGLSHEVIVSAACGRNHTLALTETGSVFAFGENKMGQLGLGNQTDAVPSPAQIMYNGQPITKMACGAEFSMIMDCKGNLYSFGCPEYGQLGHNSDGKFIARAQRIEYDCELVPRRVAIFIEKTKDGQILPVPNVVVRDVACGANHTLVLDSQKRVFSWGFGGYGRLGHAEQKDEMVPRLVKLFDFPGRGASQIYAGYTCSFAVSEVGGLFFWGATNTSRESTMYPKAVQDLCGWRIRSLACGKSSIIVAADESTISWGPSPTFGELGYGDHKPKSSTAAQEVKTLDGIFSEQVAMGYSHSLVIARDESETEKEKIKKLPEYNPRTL
# Sequence of Beta-actin-like protein 2 (Q562R1 whole entry): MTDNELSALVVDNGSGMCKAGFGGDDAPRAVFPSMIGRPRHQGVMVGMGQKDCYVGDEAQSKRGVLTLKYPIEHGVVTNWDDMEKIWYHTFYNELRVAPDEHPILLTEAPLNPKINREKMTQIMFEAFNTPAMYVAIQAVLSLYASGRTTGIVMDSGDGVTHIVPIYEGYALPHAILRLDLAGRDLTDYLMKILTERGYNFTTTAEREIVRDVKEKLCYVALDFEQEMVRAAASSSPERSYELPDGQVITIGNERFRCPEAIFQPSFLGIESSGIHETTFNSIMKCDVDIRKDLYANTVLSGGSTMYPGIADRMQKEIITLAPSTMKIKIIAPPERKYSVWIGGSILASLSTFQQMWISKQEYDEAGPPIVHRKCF
# Sequence of ATP-dependent RNA helicase A, Q08211 (Q08211 whole entry): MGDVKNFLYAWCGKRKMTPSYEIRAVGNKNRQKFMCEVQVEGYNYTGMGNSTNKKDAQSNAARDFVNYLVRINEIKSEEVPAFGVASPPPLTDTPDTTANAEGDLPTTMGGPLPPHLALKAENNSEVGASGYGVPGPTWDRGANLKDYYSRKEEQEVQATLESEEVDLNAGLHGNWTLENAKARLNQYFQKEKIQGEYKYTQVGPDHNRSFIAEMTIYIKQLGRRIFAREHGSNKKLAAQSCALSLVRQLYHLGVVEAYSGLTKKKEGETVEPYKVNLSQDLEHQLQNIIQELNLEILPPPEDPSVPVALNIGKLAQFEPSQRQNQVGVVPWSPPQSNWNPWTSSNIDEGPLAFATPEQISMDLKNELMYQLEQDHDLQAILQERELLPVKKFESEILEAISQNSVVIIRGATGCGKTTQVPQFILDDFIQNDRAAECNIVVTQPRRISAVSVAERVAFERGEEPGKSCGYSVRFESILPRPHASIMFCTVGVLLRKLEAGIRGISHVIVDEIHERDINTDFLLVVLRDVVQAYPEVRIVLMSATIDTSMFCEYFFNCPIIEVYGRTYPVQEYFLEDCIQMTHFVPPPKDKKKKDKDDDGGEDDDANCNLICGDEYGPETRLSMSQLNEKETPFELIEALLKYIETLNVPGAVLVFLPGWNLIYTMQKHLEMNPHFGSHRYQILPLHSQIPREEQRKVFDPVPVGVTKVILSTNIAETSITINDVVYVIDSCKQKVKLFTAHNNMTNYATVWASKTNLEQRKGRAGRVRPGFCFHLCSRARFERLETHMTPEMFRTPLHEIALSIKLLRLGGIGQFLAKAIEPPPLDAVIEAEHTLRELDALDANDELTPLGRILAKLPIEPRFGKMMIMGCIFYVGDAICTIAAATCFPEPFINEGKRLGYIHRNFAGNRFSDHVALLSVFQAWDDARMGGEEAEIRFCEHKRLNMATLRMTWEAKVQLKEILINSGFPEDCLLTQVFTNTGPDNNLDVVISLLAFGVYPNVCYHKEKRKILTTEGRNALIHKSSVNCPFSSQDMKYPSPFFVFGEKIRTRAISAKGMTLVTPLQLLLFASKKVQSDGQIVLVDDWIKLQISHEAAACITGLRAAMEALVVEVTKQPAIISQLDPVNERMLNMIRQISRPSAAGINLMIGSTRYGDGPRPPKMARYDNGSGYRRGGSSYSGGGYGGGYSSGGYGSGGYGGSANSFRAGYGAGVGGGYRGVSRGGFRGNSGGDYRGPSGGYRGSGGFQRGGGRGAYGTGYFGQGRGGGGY
# Sequence of Elongation factor 1-alpha 1 (P68104 whole entry): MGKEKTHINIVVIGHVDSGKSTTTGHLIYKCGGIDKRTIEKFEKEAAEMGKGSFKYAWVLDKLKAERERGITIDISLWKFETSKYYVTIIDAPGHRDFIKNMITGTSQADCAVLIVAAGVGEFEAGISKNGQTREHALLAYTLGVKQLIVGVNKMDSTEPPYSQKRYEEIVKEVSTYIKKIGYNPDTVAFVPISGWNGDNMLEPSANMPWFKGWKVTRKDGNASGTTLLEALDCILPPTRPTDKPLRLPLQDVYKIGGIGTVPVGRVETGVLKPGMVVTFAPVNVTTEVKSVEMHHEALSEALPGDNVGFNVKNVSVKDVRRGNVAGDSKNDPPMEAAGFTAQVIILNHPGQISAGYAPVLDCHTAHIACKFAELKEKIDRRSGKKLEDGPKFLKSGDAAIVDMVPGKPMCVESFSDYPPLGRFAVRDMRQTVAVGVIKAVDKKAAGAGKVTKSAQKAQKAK
# Sequence of Glyceraldehyde-3-phosphate dehydrogenase, P04406 (P04406 whole entry): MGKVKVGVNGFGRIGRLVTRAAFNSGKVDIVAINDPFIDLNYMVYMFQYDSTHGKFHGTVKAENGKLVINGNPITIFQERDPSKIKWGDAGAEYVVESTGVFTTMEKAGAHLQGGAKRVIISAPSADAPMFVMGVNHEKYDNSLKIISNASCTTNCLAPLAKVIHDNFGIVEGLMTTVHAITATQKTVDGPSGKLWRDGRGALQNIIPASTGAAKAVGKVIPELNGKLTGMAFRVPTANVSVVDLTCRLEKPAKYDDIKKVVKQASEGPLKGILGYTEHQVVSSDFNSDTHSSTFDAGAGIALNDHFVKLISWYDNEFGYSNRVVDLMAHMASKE
substance,measurement,setting,value
"High mobility group protein B1, P09429",listed as a hit,[1],yes
same,listed as a hit,[2],yes
same,listed as a hit,[3],yes
"Destrin, P60981",listed as a hit,[4],yes
"Fructose-bisphosphate aldolase A, P04075",listed as a hit,[5],yes
same,listed as a hit,[6],yes
"Heterogeneous nuclear ribonucleoprotein D-like, O14979",listed as a hit,[7],yes
"ATP-dependent RNA helicase A, Q08211",listed as a hit,[7],yes
"Histone H1.3, P16402",listed as a hit,[8],yes
"Macrophage migration inhibitory factor, P14174",listed as a hit,[9],yes
"Tubulin beta-4B chain, P68371",listed as a hit,[10],yes
same,listed as a hit,[11],yes
"Tubulin beta chain, P07437",listed as a hit,[12],yes
"Glyceraldehyde-3-phosphate dehydrogenase, P04406",listed as a hit,[12],yes
